Laboratory results taken from the supplement of paper PMC8371130.
Where a name gives a salt, the structure may show the parent alone.

Test system: HL-1
Test: relative cell viability (CellTiter-Glo) vs DMSO control (% of DMSO control); higher = more viable cells
Procedure, shortened: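 Plating of HL-1 mouse atrial cardiomyocytes at 1000 cells per well in 384-well plates was done together with compounds at 40, 200, 1000 or 5000 nM in 0.01% DMSO. A day later the cells faced 48 h of 1% O2 and then 24 h of reoxygenation, or matching normoxia. Viability was measured via CellTiter-Glo luminescence and set relative to vehicle-treated control cells.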

[1] = oxygen condition: hypoxia 48 h (1% O2) + reoxygenation 24 h, 40 nM
[2] = oxygen condition: hypoxia 48 h (1% O2) + reoxygenation 24 h, 200 nM
[3] = oxygen condition: hypoxia 48 h (1% O2) + reoxygenation 24 h, 1000 nM
[4] = oxygen condition: hypoxia 48 h (1% O2) + reoxygenation 24 h, 5000 nM
[5] = oxygen condition: normoxia 72 h, 40 nM
[6] = oxygen condition: normoxia 72 h, 200 nM
[7] = oxygen condition: normoxia 72 h, 1000 nM
[8] = oxygen condition: normoxia 72 h, 5000 nM

SMILES | relative cell viability [1] | relative cell viability [2] | relative cell viability [3] | relative cell viability [4] | relative cell viability [5] | relative cell viability [6] | relative cell viability [7] | relative cell viability [8]
CC(=O)O[C@H]1C[C@@H]2CC[C@@H]3[C@H](CC[C@@]4(C)[C@H]3C[C@H]([N+]3(C)CCCCC3)[C@@H]4OC(C)=O)[C@@]2(C)C[C@@H]1N1CCCCC1 [Vecuronium Bromide] | 112 | 118 | 114 | 119 | 112 | 115 | 122 | 124
O=C(O)C1=CO[C@@H](O[C@@H]2O[C@H](CO)[C@@H](O)[C@H](O)[C@H]2O)[C@@H]2C(CO)=CC[C@H]12 [Geniposidic acid] | 107 | 109 | 110 | 112 | 103 | 120 | 117 | 121
N=C(N)NC(=N)N1CCOCC1 [Moroxydine] | 101 | 98.5 | 103 | 108 | 96.3 | 101 | 105 | 114
CC(=O)O[C@H]1C(=O)[C@@]2(C)[C@H]([C@H](OC(=O)c3ccccc3)[C@]3(O)C[C@H](OC(=O)[C@H](O)[C@@H](NC(=O)c4ccccc4)c4ccccc4)C(C)=C1C3(C)C)[C@]1(OC(C)=O)CO[C@@H]1C[C@@H]2O [Paclitaxel] | 42.4 | 42.8 | 39.9 | 30.5 | 52.3 | 52.2 | 33.2 | 22.2
CC12CC3CC(C)(C1)CC(N)(C3)C2 [Memantine HCl] | 105 | 105 | 101 | 106 | 94.5 | 101 | 108 | 93.4
COC(=O)[C@H](Cc1ccccc1)NC(=O)[C@@H](N)CC(=O)O [Aspartame] | 100 | 98 | 103 | 106 | 96.5 | 102 | 100 | 98.1
CCCS(=O)(=O)Nc1ccc(F)c(C(=O)c2c[nH]c3ncc(-c4ccc(Cl)cc4)cc23)c1F [Vemurafenib] | 102 | 111 | 107 | 111 | 104 | 96.2 | 106 | 118
Nc1ccn([C@@H]2O[C@H](CO)[C@@H](O)[C@H]2O)c(=O)n1 [Cytidine] | 101 | 101 | 105 | 106 | 106 | 107 | 101 | 106
CN(C)CC/C=C1/c2ccccc2COc2ccc(CC(=O)O)cc21 [Olopatadine hydrochloride] | 93 | 92.6 | 92.2 | 99.1 | 89.6 | 91.6 | 97.1 | 102
CNC(=C[N+](=O)[O-])NCCSCc1csc(CN(C)C)n1 [Nizatidine] | 108 | 104 | 106 | 95.7 | 115 | 104 | 106 | 85
CC[C@]1(O)C[C@H]2CN(CCc3c([nH]c4ccccc34)[C@@](C(=O)OC)(c3cc4c(cc3OC)N(C=O)[C@H]3[C@@](O)(C(=O)OC)[C@H](OC(C)=O)[C@]5(CC)C=CCN6CC[C@]43[C@@H]65)C2)C1 [Vincristine] | 38.3 | 40.4 | 44.4 | 42 | 32.5 | 29.1 | 32.3 | 41.1
CCOc1nc2cccc(C(=O)O)c2n1Cc1ccc(-c2ccccc2-c2nnn[nH]2)cc1 [Candesartan] | 110 | 105 | 110 | 109 | 107 | 109 | 108 | 110
O=c1[nH]cc(F)c(=O)[nH]1 [Adrucil] | 110 | 94.1 | 52.9 | 18.6 | 96.6 | 81.2 | 42.9 | 15.4
CNNCc1ccc(C(=O)NC(C)C)cc1 [Procarbazine HCl] | 109 | 101 | 96.6 | 108 | 97.6 | 101 | 97.9 | 113
N#Cc1ccc(C(c2ccc(C#N)cc2)n2cncn2)cc1 [Letrozole] | 103 | 105 | 109 | 104 | 107 | 110 | 105 | 110
CCCc1nc2c(C)cc(-c3nc4ccccc4n3C)cc2n1Cc1ccc(-c2ccccc2C(=O)O)cc1 [Telmisartan] | 107 | 102 | 105 | 101 | 105 | 104 | 107 | 109
Cc1onc(-c2ccccc2Cl)c1C(=O)N[C@@H]1C(=O)N2[C@@H]1SC(C)(C)[C@@H]2C(=O)O [Cloxacillin sodium] | 96 | 106 | 106 | 107 | 101 | 102 | 102 | 100
Cc1ccc(N(CC2=NCCN2)c2cccc(O)c2)cc1 [Phentolamine mesilate] | 96.2 | 94.7 | 107 | 106 | 102 | 104 | 108 | 115
CNC(=O)CN(CCN(CCN(CC(=O)[O-])CC(=O)NC)CC(=O)[O-])CC(=O)[O-].[Gd+3] [Gadodiamide] | 98 | 104 | 98.5 | 106 | 103 | 98.8 | 107 | 112
CC(C)n1c(/C=C/C(O)CC(O)CC(=O)O)c(-c2ccc(F)cc2)c2ccccc21 (centres undefined) [Fluvastatin sodium] | 88.9 | 57.3 | 17.3 | 3.7 | 101 | 83.5 | 28.6 | 4.76
C[C@@H]1C[C@H]2[C@@H]3C[C@H](F)C4=CC(=O)C=C[C@]4(C)[C@@]3(F)[C@@H](O)C[C@]2(C)[C@@]1(O)C(=O)CO [Flumethasone] | 105 | 97.4 | 103 | 106 | 96.3 | 95.8 | 94.4 | 108
Cn1c(=O)c2c(ncn2CC2OCCO2)n(C)c1=O [Doxofylline] | 101 | 111 | 122 | 113 | 108 | 111 | 113 | 122

SMILES | relative cell viability [1] | relative cell viability [2] | relative cell viability [3] | relative cell viability [4] | relative cell viability [5] | relative cell viability [6] | relative cell viability [7] | relative cell viability [8]
Nc1ccn([C@@H]2O[C@H](CO)[C@@H](O)C2(F)F)c(=O)n1 [Gemcitabine] | 3.81 | 3.59 | 4.33 | 3.65 | 3.56 | 3.5 | 3.75 | 3.7
CNS(=O)(=O)Cc1ccc2[nH]cc(CCN(C)C)c2c1 [Sumatriptan succinate] | 107 | 109 | 100 | 110 | 102 | 100 | 108 | 104
CN(C)CCCN1c2ccccc2CCc2ccccc21 [Imipramine HCl] | 98.5 | 98.9 | 96.2 | 110 | 100 | 101 | 101 | 111
O=C[C@H](O)[C@@H](O)[C@H](O)CO [Xylose] | 106 | 102 | 103 | 111 | 107 | 105 | 112 | 111
O=c1[nH]c(=O)n([C@H]2C[C@H](O)[C@@H](CO)O2)cc1F [Floxuridine] | 49.5 | 40.7 | 31.4 | 17.4 | 46.1 | 41.5 | 28.6 | 16.3
COc1nc(C)nc(Cl)c1NC1=NCCN1 [Moxonidine] | 103 | 97.1 | 99.6 | 112 | 110 | 103 | 107 | 111
NS(=O)(=O)c1cc2c(cc1Cl)NCNS2(=O)=O [Hydrochlorothiazide] | 103 | 106 | 110 | 106 | 110 | 107 | 107 | 115
CCN(CC)C(=O)/C(C#N)=C/c1cc(O)c(O)c([N+](=O)[O-])c1 [Entacapone] | 101 | 105 | 103 | 108 | 100 | 111 | 103 | 114
CC/C(=C(\c1ccccc1)c1ccc(OCCN(C)C)cc1)c1ccccc1 [Tamoxifen Citrate] | 103 | 99.9 | 98.6 | 108 | 95.9 | 107 | 105 | 103
CCCCC1=NC2(CCCC2)C(=O)N1Cc1ccc(-c2ccccc2-c2nnn[nH]2)cc1 [Irbesartan] | 103 | 102 | 107 | 108 | 107 | 105 | 102 | 107
CC(CCc1ccc(O)cc1)NCC(O)c1ccc(O)cc1 (centres undefined) [Ractopamine HCl] | 103 | 100 | 108 | 60.4 | 98.9 | 104 | 106 | 106
CCCOc1ccc(C(=O)OCCN(CC)CC)cc1N [Proparacaine HCl] | 88.3 | 98.9 | 97.8 | 107 | 103 | 92.4 | 78.4 | 106
S=c1[nH]cnc2nc[nH]c12 [Mercaptopurine] | 112 | 104 | 111 | 99.1 | 103 | 103 | 108 | 103
C=C1/C(=C\C=C2/CCC[C@]3(C)[C@@H]([C@H](C)CCCC(C)(C)O)CC[C@@H]23)C[C@@H](O)C[C@@H]1O [Calcitriol] | 90.8 | 91.2 | 92.9 | 91 | 94.5 | 92.6 | 93.6 | 89.9
CC(C)(Oc1ccc(CCNC(=O)c2ccc(Cl)cc2)cc1)C(=O)O [Bezafibrate] | 102 | 98.2 | 105 | 107 | 105 | 101 | 99.8 | 103
C[C@H](CCC(=O)O)[C@H]1CC[C@H]2[C@@H]3[C@@H](O)C[C@@H]4C[C@H](O)CC[C@]4(C)[C@H]3CC[C@]12C [Ursodiol] | 103 | 106 | 118 | 106 | 99.7 | 105 | 119 | 108
CN1CCCC(n2nc(Cc3ccc(Cl)cc3)c3ccccc3c2=O)CC1 (centres undefined) [Azelastine hydrochloride] | 96.2 | 98.2 | 101 | 85.4 | 97.9 | 102 | 96.4 | 84.2
O=NO [Sodium nitrite] | 109 | 110 | 116 | 122 | 109 | 116 | 107 | 114
N#C[C@@H]1CCCN1C(=O)CNC12CC3CC(CC(O)(C3)C1)C2 [Vildagliptin] | 63.4 | 104 | 114 | 117 | 103 | 95.7 | 99 | 119
CCCc1cc(=O)[nH]c(=S)[nH]1 [Propylthiouracil] | 106 | 105 | 107 | 120 | 99.3 | 108 | 107 | 110
Fc1ccc(C(c2ccc(F)cc2)N2CCN(C/C=C/c3ccccc3)CC2)cc1 [Flunarizine 2HCl] | 93.6 | 100 | 98.7 | 117 | 107 | 99.7 | 109 | 114
